Results from PubChem BioAssay AID1259417 (TB Discovery Research, Infectious Disease Research Institute, 2018).
The campaign covered roughly 1,100 compounds. About 760 (69%) were called active. The rule behind the calls is not given here. So high a share suggests a set chosen from earlier hits. This is one part of the list.

Assay: M. tuberculosis growth inhibition, HTS (AID 1259417);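 note: bacteria grown with compound for 5 days at 37 °C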
Conditions: stronger effect = higher value, concentration not given here
[1] = M. tuberculosis DsRed fluorescence growth inhibition
[2] = M. tuberculosis growth inhibition

SMILES | inhibition [1] | inhibition [2]
COc1ccc(CCNC(=S)N2CCN(CC=Cc3ccccc3)CC2)cc1OC | 20.3% (inactive) | 12.5%
O=C(CC12CC3CC(CC(C3)C1)C2)Nc1cccc(C(F)(F)F)c1 | 97.7% (active) | 85.6%
COc1ccc(-c2nnc(SCC(=O)NCCc3ccccc3)o2)cc1 | 93.3% (active) | 88.5%
CCCC1(O)CC(c2ccc(Cl)cc2)NC(c2ccc(Cl)cc2)C1C (stereo not drawn) | 8.53% (inactive) | -21.7%
Cc1ccccc1C(=O)Nc1nnc(-c2ccc(F)cc2)o1 | 75.4% (active) | 84.5%
Cc1ccc2nc(NNC(=O)c3cc4ccccc4oc3=O)sc2c1 | -1.04% (inactive) | 10.6%
N#Cc1nc(-c2cccs2)oc1NCCc1ccccc1 | 100% (active) | 100%
CCOC(=O)CNC(=O)CSc1nc(-c2cccc(C)c2)ns1 | 56.7% (active) | 71.3%
COC(=O)C(Oc1ccc2c(c1)oc(=O)c1cc(OC)ccc12)c1ccccc1 (stereo not drawn) | 27.2% (active) | 79.5%
CCOc1ccc(Nc2nc(-c3ccccn3)cs2)cc1 | 89.5% (active) | 92%
CSc1nc2ccc(NC(=O)C3CC(=O)N(Cc4ccccc4)C3)cc2s1 (stereo not drawn) | 10.7% (inactive) | 22.1%
Cc1ccc(-n2cnc3cc(NCc4cccs4)ccc32)cc1 | 18.8% (active) | 35.4%
O=C(c1ccc(Cl)cc1)c1ccc(OCC(O)CN2CCN(Cc3ccccc3)CC2)cc1 (stereo not drawn) | 8.82% (inactive) | -14%
COc1ccc(CNC(=O)c2c(N)nc3sc4c(c3c2C(F)(F)F)CCC4)cc1 | 4.42% (inactive) | -3.32%
O=c1cc(-c2c(F)c(F)c(F)c(F)c2F)oc2ccccc12 | 99.2% (active) | 96.4%
CCOC(=O)c1ccc(NC(=O)c2ccc(C)s2)cc1 | 91.5% (active) | 65.1%
CC1=NN(C(=S)Cc2ccccc2)C(C)(O)C1 (stereo not drawn) | 5.87% (inactive) | 14.6%
CC1=NN(C(=O)c2cccc(Cl)c2)C(O)(c2ccc(Cl)cc2)C1 (stereo not drawn) | 13.7% (active) | 42.4%
CC(C)c1ccc(-c2csc(NC(=O)c3ccc4c(c3)OCCO4)n2)cc1 | -4.25% (inactive) | -26.1%
CN(C)c1ccc(Nc2nc(-c3ccccn3)cs2)cc1 | 54.1% (active) | 38.2%
O=C(Nc1nnc(-c2ccc(Cl)s2)o1)c1ccc([N+](=O)[O-])o1 | 95.4% (active) | 87.9%
COc1cccc(-c2nnc(NC(=O)c3cccc(F)c3)o2)c1 | 89.3% (active) | 93.2%

SMILES | inhibition [1] | inhibition [2]
Cc1cc(C)cc(Nc2cc(C)nc3c(-c4ccccc4)cnn23)c1 | 5.66% (inactive) | 21.5%
Cc1cc(O)ccc1Nc1nc(-c2ccccn2)cs1 | 71.9% (active) | 77.7%
CCOC(=O)Cn1nnc(-c2ccc(OCc3ccccc3C)cc2)n1 | 91.8% (active) | 96.9%
Cc1cccnc1Nc1nc(-c2ccccn2)cs1 | 100% (active) | 100%
CC1CCN(CCNC(=S)Nc2ccc(F)cc2)CC1 | 0.916% (inactive) | -24%
Cc1ccc(C)c(-c2nnc(NC(=O)c3cccc4ccccc34)o2)c1 | -3.96% (inactive) | -5.52%
COc1cc(/C=C/c2ccc3c([N+](=O)[O-])cccc3n2)ccc1OCC(=O)O | 89.6% (active) | 92.7%
COc1ccccc1-c1nnc(NC(=O)c2sc3ccccc3c2Cl)o1 | -1.61% (inactive) | -16%
Cc1cc(OCC(=O)NC2C3CC4CC(C3)CC2C4)cc(C)c1Br (stereo not drawn) | 98.6% (active) | 72%
CCc1ccc(Oc2nc([N+](=O)[O-])nn2C)cc1 | 98% (active) | 95.4%
O=C(Nc1ncnc2sc3c(c12)CCCC3)c1ccc(F)cc1 | 26.6% (active) | 61.8%
CCOC(=O)COc1cc2c3c(c(=O)oc2cc1C)CCCC3 | 43% (active) | 89.3%
COc1cccc(C(=O)NC(=S)Nc2ccc(N3CCN(C(=O)c4cccs4)CC3)c(Cl)c2)c1 | 62% (active) | 11.5%
CCOC(=O)CSc1nc(-c2ccccc2)ns1 | 51.6% (active) | 86.5%
Cc1ccc2nsnc2c1S(=O)(=O)Nc1cccc2cccnc12 | 100% (active) | 99.4%
O=C(C=Cc1cccs1)N1CCN(Cc2ccc3c(c2)OCO3)CC1 | 99.4% (active) | 100%
Cc1c(Cl)ccc2sc(N(CCCn3ccnc3)C(=O)c3ccco3)nc12 | 98.6% (active) | 99.5%
CCOC(=O)C1CCCN(c2ccc([N+](=O)[O-])c3nonc23)C1 (stereo not drawn) | 29.3% (active) | 67.6%
CC(C(=O)OCc1ccccc1)n1cnc2scc(-c3ccc(Br)cc3)c2c1=O (stereo not drawn) | -4.93% (inactive) | -4.92%
Cc1ccc(C)c(-c2cc(C(=O)Nc3nccs3)c3ccccc3n2)c1 | -0.261% (inactive) | -26.2%
COC(=O)COc1ccc(-c2ccc(F)cc2)cc1C=O | 39.2% (active) | 85.5%
CCc1nc2ccccc2n1CCCOc1ccccc1 | 100% (active) | 101%
